Bioassay records as filed in PubChem BioAssay.
Shiga toxin inh – Shiga toxin inhibition. Vero cells, Shiga toxin protein synthesis inhibition reporter. AID 2315. 9.2% of 290,000 active. inhibition, % at 38.7 µM; in the data active = inhibition mostly above about 28%, no sharp cut-off; inactive = mostly below about 43%; also: 0% is about no effect
Pf growth 96h – P. falciparum growth inhibition at 96 hours. P. falciparum luciferase reporter growth, 96 h. Potency, µM (top dose mostly 28.7 µM), without a hit: at the highest dose activity change, negative = inhibition, most hits filed as inhibitors. 6.9% of 320,000 active. AID 504834; also: potency is read from the fitted curve at half-maximal effect; % is scaled to controls: 0 for no effect and ±100 for the full control effect
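Two parasite generations (96 h, 37 C, 5% CO2) of compound exposure in infected erythrocytes (0.05% parasitemia, 2% hematocrit). Luciferase-reporter P. falciparum; decreased luminescence indicates inhibited growth, aimed at apicoplast-acting delayed death.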
NS1 inh – inhibitors of influenza NS1 protein function | 0.4% of 270,000 active | AID 2326 | Potency, µM (titrated, usually from 46.1 µM), inactives show at the highest dose activity, positive = more growth; calls by dose curve; also: potency is read from the fitted curve at half-maximal effect; actives are rising curves; nearly all actives have a fitted effect of over 50% in size
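Growth recovery, yeast-based: influenza A NS1 expressed in S. cerevisiae causes slow growth, and suppressors are detected by OD600. The parent strain without NS1 is used as positive control.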
Giardia FBPA inh – inhibitors of Giardia lamblia fructose-1,6-bisphosphate aldolase | A8B2U2 | purified Giardia FBPA | Potency, µM (top dose mostly 59.6 µM), inactives show at the top dose activity, negative = inhibition, actives largely listed as inhibitors | 0.71% of 290,000 active; also: potency is read from the fitted curve at half-maximal effect; % is scaled to controls: 0 for no effect and ±100 for the full control effect; nearly all actives have a fitted effect of over 55% in size
Target sequence (A8B2U2 whole entry, looked up): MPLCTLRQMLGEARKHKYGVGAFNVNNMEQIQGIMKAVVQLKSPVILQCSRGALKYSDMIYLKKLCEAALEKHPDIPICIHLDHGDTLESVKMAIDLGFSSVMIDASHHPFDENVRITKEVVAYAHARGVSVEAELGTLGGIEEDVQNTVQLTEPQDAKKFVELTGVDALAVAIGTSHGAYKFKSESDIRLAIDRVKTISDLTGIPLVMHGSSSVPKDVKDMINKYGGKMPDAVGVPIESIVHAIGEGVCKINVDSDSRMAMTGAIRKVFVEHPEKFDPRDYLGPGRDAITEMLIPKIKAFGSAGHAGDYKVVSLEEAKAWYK
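40 nM FBPA preincubated 10 min at RT with compound (up to 57.5 uM final), then substrate plus GAPDH/TPI/NAD/arsenate coupling and diaphorase/resazurin added. Fluorescence read after 20 min at RT, 525/598 nm.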
Pf growth 48h – inhibits P. falciparum growth in the first generation, 48 h | P. falciparum luciferase growth in erythrocytes, 48 h | Potency, µM (top dose mostly 28.7 µM), inactives show at the top dose activity change, negative = inhibition, usual class: inhibitors | 5.9% of 310,000 active; also: potency is read from the fitted curve at half-maximal effect; % is scaled to controls: 0 for no effect and ±100 for the full control effect
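A one-generation exposure of luciferase-tagged malaria parasites in RPMI 1640/Albumax erythrocyte culture, 37 C and 5% CO2. Inhibition is inferred from decreased luminescence after adding detection reagent.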
Cycloheximide cs – affects cycloheximide protein synthesis inhibition readout, counter-screen | cell reporter, cycloheximide protein synthesis inhibition counterscreen | 12% of 300,000 active | max response, %; in the data active = max response mostly above about 13%, no sharp cut-off; inactive = mostly below about 14%; also: read at 38.3 µM for the half of the compounds with a filed dose; 0% is about no effect
Starred values were filed as active, the others as inactive; u = inconclusive; x = no result shown; + = active, no number; [ ] = another dose, or the depositor's remark. Rows were chosen to be rich in hits. Some 21% of all compounds tested hit in one or more screens of this group. Unless noted, calls follow the shape of the dose curve; as a rule, active = well fitted curve in the direction sought with a large enough effect; inconclusive = small, poorly fitted or top-dose-only effect, or another doubt; inactive = no such curve, though single readings can be large; an effect the other way counts as inactive or inconclusive.

SMILES | Shiga toxin inh | Pf growth 96h | NS1 inh | Giardia FBPA inh | Pf growth 48h | Cycloheximide cs
COc1ccc(Cn2c(=O)[nH]c3cc(C(=O)Nc4ccc(N5CCN(C)CC5)cc4)ccc32)cc1 | -17 | u | 6% | 2% | -21% | 4
COC(=O)c1ccc(NC(=O)Nc2ccccc2C)cc1 | 73* | u | x | -7% | 197% | 23*
CC(C)OC(=O)CSc1ncnc2c1cnn2-c1ccccc1 | -4 | 87% | -9% | 6% | x | 1
Cc1ccc(CNc2ncnc3c2cnn3-c2ccccc2)cc1 | -5 | -20% | 16% | 3% | 13% | 1
COc1ccc(-c2nn(-c3ccccc3)cc2C(=O)O)cc1 | 7 | 5% | -68% | 1% | x | 5
Cc1c(C(=O)Nc2ccc(S(=O)(=O)NCC3CCCO3)cc2)cccc1[N+](=O)[O-] (configuration not stated) | -2 | -54% | 2% | -2% | -16% | -2
COc1ccc2occ(C(=O)c3cccs3)c2c1 | 96* | 299% | -91% | 0% | x | 40*
COc1ccc(SC[C@H](CC(C)C)N2CCN(C)CCC2=O)cc1 | 75* | 66% | 4% | 0% | 57% | 17*
CC(Sc1nnnn1-c1ccc(O)cc1)C(=O)NC1CCCCC1C (configuration not stated) | 5 | u | -4% | 8% | u | -2
COc1cc2c(cc1O)-c1ccccc1CN(C)C2 | x | x | x | -7% | x | x
CC1CCN(c2nc3ccc(C(=O)O)cc3s2)CC1 | -24 | -12% | -189% | 22% | 1.2µM* | -7
COc1cc([N+](=O)[O-])cc(/C=C2/SC(=S)N(Cc3ccccc3)C2=O)c1O | -4 | 9% | -4% | -7% | 10µM* | 0
O=c1cc2[nH]c3ccccc3c(=O)n2nc1-c1ccccc1 | 64 | x | -5% | u | 41% | 25*
O=S(=O)(c1ccc(F)c(F)c1)N1CCC2(CC1)OCCO2 | -4 | 71% | 6% | x | 52% | 1
Cn1c(SCC(=O)Nc2nccs2)nnc1-c1ccccn1 | -11 | -17% | 3% | -28% | u | 7
COc1cccc(NC(=S)N2c3ccccc3CC2C)c1 (configuration not stated) | 31 | u | 4% | -16% | 10% | 19*
CCN(CC(=O)NC(=O)NC1CCCCC1)Cc1nc2ccccc2c(=O)[nH]1 | -6 | x | -3% | u | -17% | -4
CS(=O)(=O)Nc1nnc(SCC(=O)N(c2ccccc2)c2ccccc2)s1 | -21 | 2.6µM* | 14% | 12% | -17% | 1
CC(=O)N(Cc1cc2cc(C)c(C)cc2n2nnnc12)CC1COCCO1 (configuration not stated) | -17 | 2.9µM* | -8% | 6% | 33% | -2
CC(=O)N1CCN(C(=O)c2cccc(S(=O)(=O)Nc3c(C)n(C)n(-c4ccccc4)c3=O)c2)CC1 | x | 2% | x | x | 55% | x
O=C(Nc1ccc(N2CCN(C(=O)c3ccco3)CC2)cc1)c1ccco1 | 43 | u | -2% | -2% | -9% | 12*
Clc1ccc(CSc2ncn[nH]2)cc1 | 45 | 26% | -14% | -10% | 34% | 14
Cc1ccc(CCC(=O)Nc2ccc(CC(=O)O)cc2)o1 | -8 | -18% | u | -2% | -7% | 9
CCOc1ccc(/C=N/O)cc1 | -13 | x | 4% | 1% | 17% | -3
CCNc1ccccc1CP(=O)(c1ccccc1)c1ccccc1O (configuration not stated) | 1 | 12µM* | 21% | 1.8µM* | 13µM* | -4
SMILES | Shiga toxin inh | Pf growth 96h | NS1 inh | Giardia FBPA inh | Pf growth 48h | Cycloheximide cs
Cc1ccc(CNS(=O)(=O)c2cc3c(cc2C)NC(=O)CO3)cc1 | -1 | 4.1µM* | -1% | -10% | u | -3
CC(C)CO/N=C1/C[C@@H](O)[C@@H](O)[C@@H]2[C@@H]3C(=O)N(C(C)(C)C)C(=O)[C@H]3CC[C@@H]12 | x | x | x | -1%[12.9 µM] | x | x
COc1ccccc1NC(=O)C1CCCN(S(=O)(=O)c2cccc3nsnc23)C1 (configuration not stated) | -11 | 3.3µM* | 4% | -10% | x | -6
CC(CNC(=O)CCS(=O)(=O)c1ccc2c(c1)oc(=O)n2C)c1ccccc1 (configuration not stated) | 14 | 9.3µM* | -1% | x | u | 1
CNCC(O)c1cccc(O)c1 (configuration not stated) | x | x | x | -2% | x | x
NC(=O)c1cc(-c2ccccc2)nc(N2CCCCCC2)n1 | -10 | 13µM* | -47% | -1% | 0% | 4
CCC(C)c1ccc(NC(=S)NC(C)C2CCCO2)cc1 (configuration not stated) | 38* | u | -10% | 2% | 68% | 10*
NNc1nc2c(F)cc(F)cc2s1 | 82* | 36% | -10% | -10% | 63% | 70*
COc1cccc(/C=N/NC(=O)c2ccc(=O)n(C)c2)c1O | -5 | 7% | 7% | -22% | u | -2
CN(c1ccc(O)cc1)c1nc(-c2ccccc2)cs1 | + | 2% | -67% | -4% | 149% | 62*
COc1ccccc1NC(=O)N1CCCC1C(=O)NCCc1ccccc1 (configuration not stated) | -16 | u | 11% | 2% | -10% | 1
CCC(C)NC(=O)Nc1ccc(F)c(Cl)c1 (configuration not stated) | 34 | -11% | 2% | -2% | 20% | 23*
COc1ccc(COC(=O)N/N=C2/C[C@@H](O)[C@@H](O)[C@@H]3[C@@H]4C(=O)N([C@@H](C)c5ccccc5)C(=O)[C@H]4CC[C@H]23)cc1 | x | x | x | -5%[12.9 µM] | x | x
CCC(CC)C(=O)Nc1cccc(C(=O)Nc2nccs2)c1 | -12 | u | 13% | 5% | -41% | 3
Cc1ccc(N(Cc2cc3ccccc3[nH]c2=O)C(=O)c2ccco2)c(C)c1 | -13 | x | 4% | 9% | u | 2
C/C(Cn1cnc([N+](=O)[O-])n1)=N\NC(=O)c1cccc(F)c1 | 96* | 7% | 0% | -16% | 136% | 25*
CCOc1cccc(OCCn2cnc3ccccc3c2=O)c1 | 35* | 10µM* | -1% | 2% | 68% | 13
COc1ccc(-c2nc(C#N)c(NC(C)c3ccccc3)o2)cc1OC (configuration not stated) | 29 | u | -32% | 0% | 15µM* | 10
Cc1onc(-c2ccccc2Cl)c1C(=O)Nc1ccc(-c2cn3cccnc3n2)cc1 | -2 | u | u | 8% | 10µM* | -3
Cc1cn(C2CC3OCC(NC(=O)C(NC(=O)OC(C)(C)C)C(C)OCc4ccccc4)C3O2)c(=O)[nH]c1=O (configuration not stated) | -3 | x | x | 8% | x | -2
Nc1nc(NCCCN2CCOCC2)nc(Nc2ccc(Cl)cc2)c1[N+](=O)[O-] | 6 | -13% | -1% | -1% | u | 0
Cc1nc2cnc(Oc3ccccc3)nc2n(C)c1=O | x | x | x | 4% | x | x
CC(C)(C)C(=O)CSc1ncnc2c1cnn2-c1ccccc1 | 62* | 29% | -3% | 7% | 223% | 43*
CC(C)NC(=O)N1CCC2(CC1)CCN(S(=O)(=O)c1ccccc1)CC2 | x | x | x | 7% | x | x
O=C(Nc1ccccc1C(=O)Nc1nnc(C(F)(F)F)s1)c1ccccc1 | -1 | 2.6µM* | -1% | -25% | 1.2µM* | -2
COc1ccc(C2=NN(c3ccccc3)C(c3cn(CCC(=O)O)nc3-c3ccccc3)C2)cc1 (configuration not stated) | 30 | -16% | x | 18% | -11% | 12
O=C(CCCc1nc(-c2ccc(Cl)cc2)no1)NC1CCCC1 | -20 | 4.7µM* | -16% | x | -20% | 2
